From PubChem BioAssay (NCI) come the findings set out here.

Among the test systems are HCT-15 colon; HT29 colon; SNB-75 CNS; SNB-19 CNS; U251 CNS; PC-3 prostate; SK-MEL-5 melanoma; UACC-62 melanoma; LOX IMVI melanoma; SK-MEL-2 melanoma; EKVX NSCLC; SN12C renal; UO-31 renal; TK-10 renal; ACHN renal; CAKI-1 renal; HL-60(TB) leukemia; CCRF-CEM leukemia.
Assay in all cases: NCI-60 one-dose screen, 48 h (100 = growth as untreated, 0 = no growth, -100 = all killed)
The next assay concerns SK-MEL-28 melanoma. The conditions noted are these: 10 µM unless noted.
For another assay, the system named is A498 renal. The conditions noted are these: 10 µM unless noted.

The structures appear in SMILES notation. Several values for one entry are separate records, joined by “and”; a condition that tells them apart may be missing. Identical values can stand only once. About 83,000 compounds went through this panel and 20% of them were active in at least one assay; those are over-represented in the sample as a whole.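 Step 1: grow cells in 96-well plates. Step 2: add test compound at a single concentration. Step 3: incubate 48 h. Step 4: record percent growth.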 Activity calls are given as the source filed them. How the source made its calls: active means growth percent below 10; inactive means the rest.

Consider `Cc1nc2ccccc2c(=O)n1-c1ccccc1F`, for which the growth is 103% (inactive) with HCT-15 colon (10 µM unless noted); 103% (inactive) with HT29 colon (10 µM unless noted); 82.1% (inactive) with SNB-75 CNS (10 µM unless noted); 104% (inactive) in the assay on SNB-19 CNS (10 µM unless noted); 88.1% (inactive) in the assay on U251 CNS (10 µM unless noted); 86.6% (inactive) with PC-3 prostate (10 µM unless noted). Further, the growth in the assay with SK-MEL-5 melanoma (10 µM unless noted) was 100% (inactive); in the assay with UACC-62 melanoma (10 µM unless noted), 105% (inactive); with LOX IMVI melanoma (10 µM unless noted), 103% (inactive); in the assay on SK-MEL-28 melanoma it was 111% (inactive); in the assay with SK-MEL-2 melanoma (10 µM unless noted) it was 105% (inactive); with EKVX NSCLC (10 µM unless noted) it was 89.3% (inactive). Moreover, the growth in the assay with SN12C renal (10 µM unless noted) is 95% (inactive); in the assay on UO-31 renal (10 µM unless noted), 88.1% (inactive); in the assay on TK-10 renal (10 µM unless noted), 98% (inactive); with ACHN renal (10 µM unless noted), 104% (inactive); with CAKI-1 renal (10 µM unless noted), 96.4% (inactive); in the assay on A498 renal, 84.5% (inactive). Also, the growth is 89.3% (inactive) in the assay on HL-60(TB) leukemia (10 µM unless noted) and 99.1% (inactive) in the assay on CCRF-CEM leukemia (10 µM unless noted).

`CCC(Br)(CC)C(=O)NC(N)=O`: the growth was 103% (inactive) in the assay on HCT-15 colon (10 µM unless noted); 108% (inactive) with HT29 colon (10 µM unless noted); 86.1% (inactive) in the assay on SNB-75 CNS (10 µM unless noted); 104% (inactive) in the assay with SNB-19 CNS (10 µM unless noted); 105% (inactive) in the assay on U251 CNS (10 µM unless noted); 91.4% (inactive) in the assay on PC-3 prostate (10 µM unless noted). Further, the growth is 99.2% (inactive) in the assay with SK-MEL-5 melanoma (10 µM unless noted); 100% (inactive) with UACC-62 melanoma (10 µM unless noted); 102% (inactive) with LOX IMVI melanoma (10 µM unless noted); 109% (inactive) in the assay on SK-MEL-28 melanoma; 109% (inactive) in the assay on SK-MEL-2 melanoma (10 µM unless noted); 107% (inactive) with EKVX NSCLC (10 µM unless noted). Besides, the growth with SN12C renal (10 µM unless noted) was 103% (inactive); in the assay on UO-31 renal (10 µM unless noted) it was 93.2% (inactive); with TK-10 renal (10 µM unless noted) it was 104% (inactive); in the assay on ACHN renal (10 µM unless noted), 109% (inactive); in the assay on CAKI-1 renal (10 µM unless noted), 98.2% (inactive); in the assay on A498 renal it was 104% (inactive). Besides, the growth in the assay on HL-60(TB) leukemia (10 µM unless noted) was 99.6% (inactive); in the assay on CCRF-CEM leukemia (10 µM unless noted), 102% (inactive).

Turning to `COc1cc(C2C3=C(CCCC3=O)N(CCO)c3cc4c(cc32)CCC4)cc(OC)c1OC` (centres undefined), the growth is 89.2% (inactive) in the assay on HCT-15 colon (10 µM unless noted); 71.7% (inactive) in the assay on HT29 colon (10 µM unless noted); 99.5% (inactive) in the assay on SNB-75 CNS (10 µM unless noted); 87.3% (inactive) with SNB-19 CNS (10 µM unless noted); 88.3% (inactive) in the assay with U251 CNS (10 µM unless noted); 80.7% (inactive) in the assay with PC-3 prostate (10 µM unless noted). The growth in the assay with SK-MEL-5 melanoma (10 µM unless noted) was 87.1% (inactive); in the assay on UACC-62 melanoma (10 µM unless noted), 67.7% (inactive); in the assay on LOX IMVI melanoma (10 µM unless noted) it was 80.4% (inactive); in the assay on SK-MEL-28 melanoma, 96.9% (inactive); in the assay on SK-MEL-2 melanoma (10 µM unless noted), 76.9% (inactive); with EKVX NSCLC (10 µM unless noted) it was 81.2% (inactive). Moreover, the growth with SN12C renal (10 µM unless noted) was 92.6% (inactive); with UO-31 renal (10 µM unless noted) it was 67.8% (inactive); with TK-10 renal (10 µM unless noted), 82.1% (inactive); in the assay with ACHN renal (10 µM unless noted), 94.9% (inactive); with CAKI-1 renal (10 µM unless noted), 64% (inactive); with A498 renal, 100% (inactive). Also, the growth with HL-60(TB) leukemia (10 µM unless noted) was 102% (inactive).

Consider `Cc1ccc(P(=O)(O)O)cc1`, for which the growth with HCT-15 colon (10 µM unless noted) was 107% (inactive); in the assay with HT29 colon (10 µM unless noted), 109% (inactive); with SNB-75 CNS (10 µM unless noted), 107% (inactive); with SNB-19 CNS (10 µM unless noted) it was 97.9% (inactive); in the assay with U251 CNS (10 µM unless noted) it was 101% (inactive); in the assay with PC-3 prostate (10 µM unless noted) it was 107% (inactive). Moreover, the growth was 107% (inactive) in the assay on SK-MEL-5 melanoma (10 µM unless noted); 98.6% (inactive) in the assay with UACC-62 melanoma (10 µM unless noted); 104% (inactive) with LOX IMVI melanoma (10 µM unless noted); 112% (inactive) with SK-MEL-28 melanoma; 109% (inactive) in the assay on SK-MEL-2 melanoma (10 µM unless noted); 100% (inactive) in the assay on EKVX NSCLC (10 µM unless noted). The growth in the assay with SN12C renal (10 µM unless noted) was 97.7% (inactive); in the assay with UO-31 renal (10 µM unless noted) it was 96.6% (inactive); in the assay on TK-10 renal (10 µM unless noted), 102% (inactive); with ACHN renal (10 µM unless noted), 109% (inactive); with CAKI-1 renal (10 µM unless noted), 97.2% (inactive); in the assay on A498 renal, 115% (inactive).

As for `CCOC(=O)c1cncn1C(C)c1ccccc1` (centres undefined), the growth with HCT-15 colon (10 µM unless noted) is 106% (inactive); with HT29 colon (10 µM unless noted) it was 95.1% (inactive); in the assay with SNB-75 CNS (10 µM unless noted), 94.3% (inactive); with SNB-19 CNS (10 µM unless noted) it was 106% (inactive); with U251 CNS (10 µM unless noted), 100% (inactive); in the assay on PC-3 prostate (10 µM unless noted) it was 97.9% (inactive). In addition, the growth with SK-MEL-5 melanoma (10 µM unless noted) was 102% (inactive); in the assay on UACC-62 melanoma (10 µM unless noted) it was 100% (inactive); with LOX IMVI melanoma (10 µM unless noted), 101% (inactive); in the assay on SK-MEL-28 melanoma, 114% (inactive); in the assay on SK-MEL-2 melanoma (10 µM unless noted), 105% (inactive); in the assay on EKVX NSCLC (10 µM unless noted), 98.2% (inactive). The growth with SN12C renal (10 µM unless noted) was 102% (inactive); in the assay on UO-31 renal (10 µM unless noted), 81% (inactive); with TK-10 renal (10 µM unless noted) it was 95.2% (inactive); in the assay with ACHN renal (10 µM unless noted), 102% (inactive); in the assay on CAKI-1 renal (10 µM unless noted), 94.6% (inactive); in the assay with A498 renal, 134% (inactive). In addition, the growth was 104% (inactive) with HL-60(TB) leukemia (10 µM unless noted) and 94.7% (inactive) in the assay with CCRF-CEM leukemia (10 µM unless noted).

In the case of `O=C(O)CCCc1ccc(N(CCCl)CCCl)cc1`, the growth in the assay on HCT-15 colon (10 µM) is 86.1% (inactive) and 95.5% (inactive); with HCT-15 colon (75 µM) it was 46.3% (inactive); in the assay on HT29 colon (10 µM), 85.7% (inactive) and 74.5% (inactive); in the assay with HT29 colon (75 µM), 45.2% (inactive); in the assay with SNB-75 CNS (10 µM), 88.9% (inactive) and 90.1% (inactive); in the assay with SNB-75 CNS (75 µM), 3.53% (active). Besides, the growth in the assay on SNB-19 CNS (10 µM) was 102% (inactive) and 95.9% (inactive); in the assay on SNB-19 CNS (75 µM) it was 32.9% (inactive); in the assay on U251 CNS (10 µM) it was 85.1% (inactive) and 84% (inactive); with U251 CNS (75 µM), 30% (inactive); in the assay on PC-3 prostate (10 µM), 85.3% (inactive) and 64.5% (inactive); with PC-3 prostate (75 µM), 45.3% (inactive). Also, the growth was 93% (inactive) and 88.4% (inactive) in the assay on SK-MEL-5 melanoma (10 µM); 38.6% (inactive) with SK-MEL-5 melanoma (75 µM); 82.7% (inactive) and 78.8% (inactive) in the assay on UACC-62 melanoma (10 µM); 28.6% (inactive) in the assay with UACC-62 melanoma (75 µM); 83.1% (inactive) and 80.2% (inactive) with LOX IMVI melanoma (10 µM); 26.7% (inactive) in the assay with LOX IMVI melanoma (75 µM). In addition, the growth in the assay on SK-MEL-28 melanoma was 99.3% (inactive); with SK-MEL-2 melanoma (10 µM) it was 102% (inactive) and 109% (inactive); with SK-MEL-2 melanoma (75 µM) it was 100% (inactive); in the assay with EKVX NSCLC (10 µM), 101% (inactive); in the assay with EKVX NSCLC (75 µM) it was 82.2% (inactive); in the assay on SN12C renal (10 µM), 82.9% (inactive) and 86.8% (inactive). Also, the growth in the assay on SN12C renal (75 µM) is 41.2% (inactive); in the assay with UO-31 renal (10 µM) it was 83.4% (inactive) and 89.5% (inactive); in the assay with UO-31 renal (75 µM), 28.8% (inactive); with TK-10 renal (10 µM), 102% (inactive); with TK-10 renal (75 µM) it was 84.6% (inactive); in the assay with ACHN renal (10 µM) it was 72.4% (inactive) and 38.8% (inactive). Also, the growth in the assay with ACHN renal (75 µM) is -12.3% (active); in the assay on CAKI-1 renal (10 µM), 57.9% (inactive) and 34.2% (inactive); in the assay on CAKI-1 renal (75 µM), -12.5% (active); with HL-60(TB) leukemia (10 µM), 19.6% (inactive); in the assay on HL-60(TB) leukemia (75 µM), 3.35% (active); with CCRF-CEM leukemia (10 µM) it was 71.9% (inactive) and 46.6% (inactive). Also, in the assay with CCRF-CEM leukemia (75 µM), the growth is -7.66% (active).
